Common to all, as to assay: PBM; 200 nM protein, PBS
Conditions in all cases: dsDNA, one strand shown

Test [1] concerns the target NKX2-5 (Homo sapiens, UniProt P52952 125-210, R139K).
Test [2] concerns the target NKX2-5 (Homo sapiens, UniProt P52952 125-210).
Test [3] deals with HOXB9 (Homo sapiens, UniProt P17482 171-250, T197M).
Test [4] addresses HOXC9 (Homo sapiens, UniProt P31274 178-260, K195R).
In test [5] the target is T1, VENTX (Homo sapiens, UniProt O95231 78-163).
T1 sequence: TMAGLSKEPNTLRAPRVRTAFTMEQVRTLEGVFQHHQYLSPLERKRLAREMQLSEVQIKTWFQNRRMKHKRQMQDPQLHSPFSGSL

Test [6] deals with T2, PAX4 (Homo sapiens, UniProt O43316 9-242, R200K).
T2 sequence: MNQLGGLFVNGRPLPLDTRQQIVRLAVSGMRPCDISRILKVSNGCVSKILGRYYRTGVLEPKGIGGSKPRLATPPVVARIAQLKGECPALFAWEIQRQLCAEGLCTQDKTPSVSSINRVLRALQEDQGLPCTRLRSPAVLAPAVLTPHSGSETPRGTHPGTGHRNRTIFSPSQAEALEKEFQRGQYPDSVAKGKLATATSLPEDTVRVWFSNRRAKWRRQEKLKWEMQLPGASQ

Test [7] addresses T3, VENTX (Homo sapiens, UniProt O95231 78-163, Y115F).
T3 sequence: T1 sequence with Y38F

Test [8] addresses T4, PAX4 (Homo sapiens, UniProt O43316 9-242).
T4 sequence: T2 sequence with K192R

Test [9] concerns the target HOXB9 (Homo sapiens, UniProt P17482 171-250).
In test [10] the target is T5, PAX4 (Homo sapiens, UniProt O43316 9-242, R200Q).
T5 sequence: T2 sequence with K192Q

The target in test [11] is HOXC9 (Homo sapiens, UniProt P31274 178-260, R193K).
For test [12], the target named is T6, PAX4 (Homo sapiens, UniProt O43316 9-242, F177V).
T6 sequence: T2 sequence with F169V, K192R

A further test concerns the target HOXC10 (Homo sapiens, UniProt Q9NYD6 254-340, K271E).
In test [13] the target is T7, PAX4 (Homo sapiens, UniProt O43316 9-242, F177Y).
T7 sequence: T2 sequence with F169Y, K192R

The target in a further test is VAX1 (Homo sapiens, UniProt Q5SQQ9 86-172).
Test [14] addresses HOXB9 (Homo sapiens, UniProt P17482 171-250, R186Q).
The target in test [15] is HOXC9 (Homo sapiens, UniProt P31274 178-260, R222W).
In test [16] the target is T8, PAX4 (Homo sapiens, UniProt O43316 9-242, R227W).
T8 sequence: T2 sequence with K192R, R219W

The target in test [17] is HOXA2 (Homo sapiens, UniProt O43364 129-215, Y150S).
Test [18] addresses HOXA2 (Homo sapiens, UniProt O43364 129-215).

Substitutions are numbered along the chain they refer to.

Chain of HOXB9 (Homo sapiens, UniProt P17482 171-250, R186Q) (P17482 171-250 R186Q): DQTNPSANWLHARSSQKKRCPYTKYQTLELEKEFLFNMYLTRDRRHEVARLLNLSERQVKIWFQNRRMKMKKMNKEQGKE
Chain of HOXB9 (Homo sapiens, UniProt P17482 171-250) (P17482 171-250): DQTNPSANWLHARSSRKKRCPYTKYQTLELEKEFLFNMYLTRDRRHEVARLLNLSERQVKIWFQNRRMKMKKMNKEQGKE
Chain of HOXC10 (Q9NYD6 254-340 K271E): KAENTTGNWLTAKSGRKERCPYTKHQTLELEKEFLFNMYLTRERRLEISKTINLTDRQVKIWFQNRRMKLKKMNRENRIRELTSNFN
Chain of HOXA2 (Homo sapiens, UniProt O43364 129-215, Y150S) (O43364 129-215 Y150S): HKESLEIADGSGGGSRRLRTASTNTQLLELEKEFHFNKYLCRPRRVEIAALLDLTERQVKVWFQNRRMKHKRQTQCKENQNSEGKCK
Chain of HOXC9 (Homo sapiens, UniProt P31274 178-260, R222W) (P31274 178-260 R222W): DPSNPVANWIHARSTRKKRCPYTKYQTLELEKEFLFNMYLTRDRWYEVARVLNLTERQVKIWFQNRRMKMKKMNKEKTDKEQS
Chain of HOXC9 (Homo sapiens, UniProt P31274 178-260, K195R) (P31274 178-260 K195R): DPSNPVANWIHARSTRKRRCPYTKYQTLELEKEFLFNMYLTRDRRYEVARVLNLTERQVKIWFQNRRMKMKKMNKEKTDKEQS
Chain of HOXA2 (Homo sapiens, UniProt O43364 129-215) (O43364 129-215): as the sequence (O43364 129-215 Y150S) above, with S22Y counted along it
Chain of HOXB9 (Homo sapiens, UniProt P17482 171-250, T197M) (P17482 171-250 T197M): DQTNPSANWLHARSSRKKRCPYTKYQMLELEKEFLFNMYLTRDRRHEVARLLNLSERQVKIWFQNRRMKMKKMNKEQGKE
Chain of VAX1 (Q5SQQ9 86-172): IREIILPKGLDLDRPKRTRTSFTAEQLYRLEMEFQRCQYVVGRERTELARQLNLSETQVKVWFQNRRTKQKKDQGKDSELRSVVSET
Chain of HOXC9 (Homo sapiens, UniProt P31274 178-260, R193K) (P31274 178-260 R193K): as the sequence (P31274 178-260 R222W) above, with R16K, W45R counted along it
Chain of NKX2-5 (Homo sapiens, UniProt P52952 125-210) (P52952 125-210): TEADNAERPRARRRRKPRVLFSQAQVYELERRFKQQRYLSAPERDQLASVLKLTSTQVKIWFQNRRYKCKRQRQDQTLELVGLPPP
Chain of NKX2-5 (Homo sapiens, UniProt P52952 125-210, R139K) (P52952 125-210 R139K): as the sequence (P52952 125-210) above, with R15K counted along it

On to GCCCTCTA, for which the binding signal with NKX2-5 [1] is 10.4 upbm affinity estimate (log intensity, higher = more binding, comparable within an allelic series); with NKX2-5 [2], 10.5 upbm affinity estimate (log intensity, higher = more binding, comparable within an allelic series).

In the case of AATTAATT, the binding signal with HOXB9 [3] is 10.3 upbm affinity estimate (log intensity, higher = more binding, comparable within an allelic series); in the test with HOXC9 [4], 12.9 upbm affinity estimate (log intensity, higher = more binding, comparable within an allelic series); with VENTX [5], 12.5 upbm affinity estimate (log intensity, higher = more binding, comparable within an allelic series); in the test with PAX4 [6], 12.1 upbm affinity estimate (log intensity, higher = more binding, comparable within an allelic series); with VENTX [7] it was 11.8 upbm affinity estimate (log intensity, higher = more binding, comparable within an allelic series); in the test with PAX4 [8] it was 12.7 upbm affinity estimate (log intensity, higher = more binding, comparable within an allelic series). The binding signal with HOXB9 [9] was 12.2 upbm affinity estimate (log intensity, higher = more binding, comparable within an allelic series); with PAX4 [10] it was 12.8 upbm affinity estimate (log intensity, higher = more binding, comparable within an allelic series); in the test with HOXC9 [11], 12.8 upbm affinity estimate (log intensity, higher = more binding, comparable within an allelic series); in the test with PAX4 [12], 10.9 upbm affinity estimate (log intensity, higher = more binding, comparable within an allelic series); with HOXC10 it was 12.2 upbm affinity estimate (log intensity, higher = more binding, comparable within an allelic series); in the test with PAX4 [13] it was 11.6 upbm affinity estimate (log intensity, higher = more binding, comparable within an allelic series). Moreover, the binding signal is 13.3 upbm affinity estimate (log intensity, higher = more binding, comparable within an allelic series) in the test with VAX1; 11.9 upbm affinity estimate (log intensity, higher = more binding, comparable within an allelic series) in the test with HOXB9 [14]; 11.2 upbm affinity estimate (log intensity, higher = more binding, comparable within an allelic series) with HOXC9 [15]; 11.3 upbm affinity estimate (log intensity, higher = more binding, comparable within an allelic series) with PAX4 [16]; 11 upbm affinity estimate (log intensity, higher = more binding, comparable within an allelic series) with HOXA2 [17]; 12.8 upbm affinity estimate (log intensity, higher = more binding, comparable within an allelic series) in the test with HOXA2 [18].

As to TAATTATA, the binding signal with HOXB9 [3] was 10.3 upbm affinity estimate (log intensity, higher = more binding, comparable within an allelic series); with HOXC9 [4] it was 12.8 upbm affinity estimate (log intensity, higher = more binding, comparable within an allelic series); in the test with VENTX [5] it was 12.4 upbm affinity estimate (log intensity, higher = more binding, comparable within an allelic series); in the test with PAX4 [6], 11.7 upbm affinity estimate (log intensity, higher = more binding, comparable within an allelic series); with VENTX [7], 11.8 upbm affinity estimate (log intensity, higher = more binding, comparable within an allelic series); with PAX4 [8], 12.2 upbm affinity estimate (log intensity, higher = more binding, comparable within an allelic series). The binding signal with HOXB9 [9] is 11.9 upbm affinity estimate (log intensity, higher = more binding, comparable within an allelic series); with PAX4 [10] it was 12.1 upbm affinity estimate (log intensity, higher = more binding, comparable within an allelic series); in the test with HOXC9 [11], 12.7 upbm affinity estimate (log intensity, higher = more binding, comparable within an allelic series); with PAX4 [12] it was 10.7 upbm affinity estimate (log intensity, higher = more binding, comparable within an allelic series); with HOXC10, 12.2 upbm affinity estimate (log intensity, higher = more binding, comparable within an allelic series); in the test with PAX4 [13] it was 11 upbm affinity estimate (log intensity, higher = more binding, comparable within an allelic series). The binding signal in the test with VAX1 was 13.3 upbm affinity estimate (log intensity, higher = more binding, comparable within an allelic series); with HOXB9 [14], 11.6 upbm affinity estimate (log intensity, higher = more binding, comparable within an allelic series); with HOXC9 [15] it was 11.2 upbm affinity estimate (log intensity, higher = more binding, comparable within an allelic series); with PAX4 [16], 11.1 upbm affinity estimate (log intensity, higher = more binding, comparable within an allelic series); with HOXA2 [17], 11.1 upbm affinity estimate (log intensity, higher = more binding, comparable within an allelic series); in the test with HOXA2 [18], 13 upbm affinity estimate (log intensity, higher = more binding, comparable within an allelic series).

Take CTTAATTA: the binding signal with HOXB9 [3] was 10.2 upbm affinity estimate (log intensity, higher = more binding, comparable within an allelic series); with HOXC9 [4] it was 12.7 upbm affinity estimate (log intensity, higher = more binding, comparable within an allelic series); with VENTX [5], 12.9 upbm affinity estimate (log intensity, higher = more binding, comparable within an allelic series); with PAX4 [6], 12.1 upbm affinity estimate (log intensity, higher = more binding, comparable within an allelic series); in the test with VENTX [7], 12.3 upbm affinity estimate (log intensity, higher = more binding, comparable within an allelic series); with PAX4 [8], 12.7 upbm affinity estimate (log intensity, higher = more binding, comparable within an allelic series). The binding signal with HOXB9 [9] is 11.8 upbm affinity estimate (log intensity, higher = more binding, comparable within an allelic series); in the test with PAX4 [10] it was 12.6 upbm affinity estimate (log intensity, higher = more binding, comparable within an allelic series); with HOXC9 [11], 12.6 upbm affinity estimate (log intensity, higher = more binding, comparable within an allelic series); in the test with PAX4 [12], 11 upbm affinity estimate (log intensity, higher = more binding, comparable within an allelic series); with HOXC10, 12.2 upbm affinity estimate (log intensity, higher = more binding, comparable within an allelic series); with PAX4 [13], 11.5 upbm affinity estimate (log intensity, higher = more binding, comparable within an allelic series). Moreover, the binding signal is 13.8 upbm affinity estimate (log intensity, higher = more binding, comparable within an allelic series) with VAX1; 11.5 upbm affinity estimate (log intensity, higher = more binding, comparable within an allelic series) with HOXB9 [14]; 11.1 upbm affinity estimate (log intensity, higher = more binding, comparable within an allelic series) with HOXC9 [15]; 11.3 upbm affinity estimate (log intensity, higher = more binding, comparable within an allelic series) with PAX4 [16]; 11 upbm affinity estimate (log intensity, higher = more binding, comparable within an allelic series) in the test with HOXA2 [17]; 13.1 upbm affinity estimate (log intensity, higher = more binding, comparable within an allelic series) with HOXA2 [18].

For the origin of these results see article PMC11006913.
